SMILES strings stand for the structures. Compounds without any hit were thinned out: in the full panel of roughly 83,000, 20% have a hit.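 Each cell line was grown in a 96-well plate and treated with one concentration of compound for 48 hours. Values below 10 were considered active.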 Unmarked numbers belong to inactive results. Calls of active or inactive are those of the source.

For this experiment, the system named is HL-60(TB) leukemia. The experiment in a line: NCI-60 one-dose screen, 48 h (100 = growth as untreated, 0 = no growth, -100 = all killed). As to conditions: 10 µM unless noted.
Turning to `CCc1cc2n(n1)-c1ncc(C(=O)OC)cc1Oc1ccccc1-2`, the growth is 105%.
For `O=C1N=C(c2c(-c3[nH]c(=O)c4ccc(Br)cc4c3O)c(O)c3ccccc3c2O)C(=O)c2cc(Br)ccc21` the value was 45.6%.
In the case of `COc1cc2cc(NCc3ccc(OC(F)F)cc3)nc(C)c2cc1OC`, the growth is 38.7%.
`O=C(Nc1ncc(Cc2ccc(Cl)cc2)s1)C1=NCCCCN1`: the growth was 97%.
With `CCN(C(=O)c1cc2ncccc2[nH]1)[C@H]1CCC[C@@H](NCc2cccc(F)c2)C1`, the growth was 130%.
On to `Cc1ccc(S(=O)(=O)Nn2c3c(cc(-c4nc5ccccc5s4)c2=O)CCCCCC3)cc1`, for which the growth is 102%.
For `COc1ccc(/C=N/C2=NNC(C)(c3ccccc3O)N2C(Cc2c[nH]c3ccccc23)C(=O)O)cc1` (stereo not given) the value was -21.9% (active); for `NC1=NC(c2ccc(Cl)cc2)C2=C(N1)/C(=C/c1ccc(Cl)cc1)CCC2` (stereo not given), 64.8%.
As to `Nc1ccc(C2=Nc3cccc4cccc(c34)S2)cc1`, the growth was 76.7%.
Take `Clc1ccc(N2N=C(c3cccc(Nc4ccncc4)c3)CC2c2ccccc2)cc1` (stereo not given): the growth was 85.4%.
On to `O=C(CCCOc1ccc(Br)cc1)Nc1ncc(Cc2ccc(F)cc2)s1`, for which the growth is 34.7%.
Turning to `COc1cc(C2CC(c3ccc(Nc4ccnc5cc(Cl)ccc45)cc3)=NN2c2ccc(Cl)cc2)cc(OC)c1OC` (stereo not given), the growth is 40.3%.
As for `C[C@H](NC(=O)c1snnc1C1CC1)c1c(F)cccc1Cl`, the growth was 146%.
Take `O=C(c1nc2ccccc2[nH]1)C1C(c2ccc(Cl)cc2)C2CC3CCCC[C@H]3N2[C@@]12C(=O)Nc1cc(Cl)ccc12` (stereo not given in full): the growth was 23.8%.
`COc1ccccc1N(C(C)=O)C1=C(Cl)C(=O)c2ccccc2C1=O`: the growth is -27.5% (active).
As to `COc1cc(/C=C/CO)cc(OC)c1O[C@@H]1O[C@H](CO)[C@@H](O)[C@H](O)[C@H]1O`, the growth is 85.9%.
With `CCCC1CCCCN1C(=O)OCC(C)C` (stereo not given) the figure was 107%; with `Cc1cc2nc(-c3c(-c4ccc(F)cc4)nc4sccn34)[nH]c2cc1C`, 87.3%; with `CN(C)C(=O)c1cc2cnc(Nc3ccc(-c4csc5c(=O)cc(N6CCOCC6)oc45)cc3)nc2n1C1CCCC1`, -46.7% (active).
With `COc1ccc(-c2nn(-c3cccc(NC(=O)Nc4ccccc4)c3)cc2-c2ccncc2)cc1Cl`, the growth is -10.6% (active).
With `CC(C)COC(=O)NC(C)(C)C` the figure was 85.2%; with `COc1ccccc1NS(=O)(=O)c1ccc2oc(SC(C)C)nc2c1`, 53.6%.
Regarding `C=C(C)[C@@H]1CC[C@]2(C(=O)O)CC[C@]3(C)[C@H](CC[C@@H]4[C@@]5(C)C[C@@H](CC#Cc6ccc(Cl)cc6)C(=O)C(C)(C)[C@@H]5CC[C@]43C)[C@@H]12`, the growth was 22.2%.
Turning to `CSc1nc2ccccc2cc1/C=[N+](\[O-])c1ccccc1`, the growth is -13.4% (active).
On to `Cc1ccc(C(=O)c2ccccc2)c(C)c1`, for which the growth was 115%.
Consider `O=[N+]([O-])c1ccc(Br)o1`, for which the growth was 74.8%.
In the case of `CCCc1cc2c(=O)c(C(=O)OC)c[nH]c2cc1N(CC)CC`, the growth was 91.6%.
With `Cc1cccc([N+](=O)[O-])c1I`, the growth was 143%.
With `COC(=O)/C(Br)=C/c1c[nH]c2ccc(Br)cc12` the figure was 67.9%.
For the compound `CC[C@@H]1C(=O)N(C)c2cnc(Nc3ccc(C(=O)NC4CCC(N5CCN(CC6CC6)CC5)CC4)cc3OC)nc2N1C(C)C` (stereo not given in full), the growth was -48.5% (active).
On to `CCc1nc(C(N)=O)c(Nc2ccc(N3CCC(N4CCN(C)CC4)CC3)c(OC)c2)nc1NC1CCOCC1`, for which the growth is 9.89% (active).
Take `O=C(Cn1nnc2ccccc21)N/N=C/c1c[nH]c2ccccc12`: the growth is 31.1%.
On to `OC1COC(OCc2ccccc2)C(O)C1O` (stereo not given), for which the growth was 101%.
Regarding `CCOC(=O)c1cc(C(=O)c2ccc(F)cc2F)n2ccccc12`, the growth is 96.4%.
Turning to `O=C1/C(=C/c2ccccc2)SC(=Nc2ccccc2)N1Nc1ccccc1`, the growth was -7.82% (active).
Consider `COC(=O)c1nc(=S)[nH]c(C(=O)OC)c1C(=O)c1ccc(Cl)c(Cl)c1`, for which the growth is 101%.
For `Cc1nc2sccn2c1-c1csc(Nc2ccccc2Cl)n1` the value was 19.2%.
`O=[N+]([O-])c1ccc(O)c2ncccc12`: the growth is -4.85% (active).
Turning to `Cc1ccc2c(c1)sc1nc(-c3c[nH]c4ccccc34)c(Nc3ccccc3)n12`, the growth is 97%.
For `NC(=NCCCOc1ccc(F)cc1)Nc1ccc(I)cc1` the value was 72.6%.

For the origin of these results see PubChem BioAssay (NCI).
